What is called inhibition is the change of the read-out against control, counted positive when it falls.

This passage reports inhibition results from PubChem BioAssay AID1566 (Sanford-Burnham Center for Chemical Genomics, 2009).

The campaign covered roughly 290,000 compounds. About 1,800 (0.62%) were called active. Rule as the data show it: active = inhibition above about 50%; inactive = the rest. The sample as a whole holds a higher share of actives than the screen did.

A short description of the assay: NOD2 signaling inhibitors, cell-based, luminescence, uHTS, HEK293 (AID 1566). The settings on record: HEK293 NOD2/NF-kB luciferase reporter, at 4 µM, stronger effect = higher value. (In general: Reporter assays use an easily measured gene product as a stand-in for the process of interest.)
As for `COc1ccc(S(=O)(=O)N2CCCCCC2)cc1C(=O)OCc1c(C)noc1C`, the inhibition is 0.3% (inactive).
Regarding `O=C(Nc1ccc(N2CCOCC2)cc1)c1cnsn1`, the inhibition was 52.4% (active).
In the case of `COc1ccc(N2C(=O)C3C4C=CC(c5ccccc5)(C3C2=O)C2C(=O)N(c3ccc(OC)cc3)C(=O)C42)cc1` (stereo not drawn), the inhibition was 8% (inactive).
With `CC1CCCN(C(=O)c2nn(C)c3c2CSc2ccccc2-3)C1` (stereo not drawn) the figure was 8% (inactive); with `O=C(N/N=C/c1cccc(O)c1)C(=O)N1CCCCCC1`, 8.2% (inactive).
Turning to `CCN(CC)c1ccc(/C=N/NC(=O)CNC(=O)C2COc3ccccc3O2)c(O)c1` (stereo not drawn), the inhibition was 69.1% (active).
As for `CC(CCc1ccco1)N(C)S(=O)(=O)c1csc(C(N)=O)c1` (stereo not drawn), the inhibition is 15% (inactive).
For `OCCN1CCN(CC(O)COc2ccc(C34CC5CC(CC(C5)C3)C4)cc2)CC1` (stereo not drawn), the inhibition is 6% (inactive).
`CCN(CC)c1ncnc2ccc(Br)cc12`: the inhibition was 65.5% (active).
As for `Cc1oc(-c2ccc(Cl)cc2)nc1CN1CCCN(C(=O)c2ccco2)CC1`, the inhibition is 18.6% (inactive).
With `O=c1c(Cl)c(N2CCCCC2)cnn1-c1nc2ccccc2[nH]1` the figure was -7.2% (inactive); with `Cc1occc1-c1nnc(SCC(=O)NCC2CCCO2)n1C` (stereo not drawn), 8.4% (inactive).
`Cc1cnc(NC(=O)c2c(-c3ccccc3)noc2C)s1`: the inhibition was 5.6% (inactive).
As to `O=C(Nc1nc(-c2ccc(-c3ccccc3)cc2)cs1)c1cc([N+](=O)[O-])ccc1N1CCOCC1`, the inhibition was 6% (inactive).
`CC[N+](CC)(CCO)CCCN1C(=O)C2CC=C(Cl)CC2C1=O` (stereo not drawn): the inhibition is 1.4% (inactive).
Turning to `CCCN1C=CC(=C2C(=O)c3ccccc3C2=O)C=C1`, the inhibition was 83.7% (active).
Under `COc1ccc(-c2oc3cccnc3c2-c2ccc(OC)nc2)cc1` stands -2.2% (inactive); under `Cc1cc(/C=C2\SC(=O)N(C)C2=O)c(C)n1-c1ccc(O)cc1`, 0.7% (inactive); under `Cc1cccc(C(=O)NC(=S)Nc2ccc3[nH]c(=O)[nH]c3c2)c1`, -10.1% (inactive).
Turning to `CC1=NN(C(=O)Cn2ccc([N+](=O)[O-])n2)C(O)(C(F)(F)F)C1` (stereo not drawn), the inhibition was 12.1% (inactive).
`Cc1nc2sccn2c(=O)c1S(=O)(=O)Nc1ccc(N2CCOCC2)c(Cl)c1`: the inhibition was 33.7% (inactive).
Turning to `COc1ccc(C(=O)NCc2ccc(-c3nc4ccccc4s3)cc2)cc1OC`, the inhibition is -45.5% (inactive).
As for `Cc1ccc(NC2CCCN(C(=O)CCn3nccc3C)C2)cc1C` (stereo not drawn), the inhibition is -4% (inactive).
For `COC(=O)c1sccc1NC(=O)CSc1ccccc1NS(=O)(=O)c1ccccc1Cl`, the inhibition was 26% (inactive).
In the case of `COc1ccc(NC(=O)CCn2c(=O)c3cccn3c3ccccc32)c(OC)c1`, the inhibition is 38.3% (inactive).
For the compound `Cc1ccc(OCC(=O)NCCCNC(=O)c2ccc(C)nc2)cc1`, the inhibition was 7.3% (inactive).
For `CC(C)(C#N)NC(=O)C(=O)c1c(-c2ccccc2)cc2ccccn12`, the inhibition is 5% (inactive).
With `CCOC(=O)c1sc2nc(C)nc(NCc3ccc(Cl)cc3)c2c1C`, the inhibition was 51.3% (active).
